“And” between values parts separate entries of the source, which are not always exact repeats. Identical values can stand only once. Results filed as inconclusive are left out. The source made the active and inactive calls. How the source made its calls: active means hit-call score of the fitted dose curve at least 0.9, where 1 is the maximum; inconclusive means response in the unintended direction; inactive means score below 0.9. *1 amine or outer side, *2 acyl side, *3 side chain or, on linkers, in order; H or OH if unused. Where a SMILES comes first, the peptide text is derived from it. Bridges are numbered along the chain shown (N, C = ends). Roman numbers before positions name the chains, in order. [ ]: non-standard residue; d: D form. Actinocin(9to1) = Cc1c2oc3c(C)ccc(C(=O)[*:1])c3nc-2c(C(=O)[*:2])c(N)c1=O; NMeV = CN[C@H](C(=O)O)C(C)C; Sar = CNCC(=O)O

Sequence of Cellular tumor antigen p53 (Homo sapiens) (P04637 whole entry, looked up): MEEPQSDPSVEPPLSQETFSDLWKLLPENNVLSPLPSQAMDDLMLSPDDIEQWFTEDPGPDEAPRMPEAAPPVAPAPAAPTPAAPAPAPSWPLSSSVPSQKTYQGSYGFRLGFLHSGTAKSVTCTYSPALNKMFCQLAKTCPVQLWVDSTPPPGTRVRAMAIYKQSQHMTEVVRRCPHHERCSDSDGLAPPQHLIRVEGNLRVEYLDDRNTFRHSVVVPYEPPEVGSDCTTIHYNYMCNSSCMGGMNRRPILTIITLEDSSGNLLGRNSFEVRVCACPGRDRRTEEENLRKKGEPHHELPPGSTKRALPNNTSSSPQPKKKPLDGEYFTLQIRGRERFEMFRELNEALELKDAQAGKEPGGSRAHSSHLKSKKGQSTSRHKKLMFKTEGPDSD

System in the first experiment: not listed separately
The experiment is described as follows: TOX21_p53_BLA_p4_viability: Viability Assessment in the Tox21 HCT-116 p53 Agonism Beta-lactamase Assay, Phase 4 (AID 2283597).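 Further: hits lower the luminescence signal meaning cytotoxicity.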 The procedure, abridged:
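Readout: ATP luminescence (CellTiter-Glo), measured 30 min after reagent addition at RT. The reagent followed a 2 h CCF4-AM incubation, and the cells had been exposed to compound for 16 h at 37C.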
For `CC1C(=O)CC2C3(C)CCC2(C(C)C(=O)O)C(=O)C13` (stereo not given), the compound was classed as inactive.

For `O=S(=O)(O)CCCS(=O)(=O)O`, the compound was called inactive.

Regarding `CC[C@H](C)C(=O)O[C@H]1CCC=C2C=C[C@H](C)[C@H](CC[C@@H]3C[C@@H](O)CC(=O)O3)[C@H]21`, the call was inactive.

In the case of `O=C(O)P(=O)(O)O`, the outcome was inactive.

`N[C@@H](Cc1cc(I)c(O)c(I)c1)C(=O)O`: the compound was classed as inactive.

`NC(Cc1ccc(F)cc1)C(=O)O` (stereo not given): the call was inactive.

`Cc1cc(C2CCCCC2)n(O)c(=O)c1`: the compound was classed as inactive.

For `C[C@@H]1C[C@H]2[C@@H]3C[C@H](F)C4=CC(=O)C=C[C@]4(C)[C@@]3(Cl)[C@@H](O)C[C@]2(C)[C@H]1C(=O)COC(=O)C(C)(C)C`, the call was inactive.

Regarding `CC(=O)[C@]1(O)Cc2c(O)c3c(c(O)c2[C@@H](O[C@H]2C[C@H](N)[C@H](O)[C@H](C)O2)C1)C(=O)c1c(O)cccc1C3=O`, the call was inactive.

Regarding `CN1C[C@@H]2C[C@H]1CN2c1cc2c(cc1F)c(=O)c(C(=O)O)cn2C1CC1`, the compound was called inactive.

With `CCOC(=O)c1c(N)sc2c1CCN(Cc1ccccc1)C2`, the outcome was inactive.

As for `CC(C)NCC(O)c1ccc2ccccc2c1` (stereo not given), the call was inactive.

Turning to `Nc1ccn(C2CO[C@H](CO)O2)c(=O)n1` (stereo not given in full), the call was inactive.

As to `c1ccc(-n2cnnn2)cc1`, the result was inactive.

As to `C[C@@H]1C[C@H]2[C@@H]3CCC4=CC(=O)C=C[C@]4(C)[C@@]3(F)[C@@H](O)C[C@]2(C)[C@@]1(O)C(=O)CO`, the call was inactive.

For `O=C(O)c1cc(=O)c2c(OCC(O)COc3cccc4oc(C(=O)O)cc(=O)c34)cccc2o1`, the outcome was inactive.

For the compound `CC(C)=C1CC[C@@H](C)CC1=O`, the result was inactive.

In the case of `CCCCCCCCCCC[C@@H](C[C@@H]1OC(=O)[C@H]1CCCCCC)OC(=O)[C@H](CC(C)C)NC=O`, the call was inactive.

Take `O=S(O)CO`: the compound was classed as inactive.

`Oc1ccc(OCc2ccccc2)cc1`: the compound was classed as inactive.

On to `CC(C)(C)NC[C@H](O)COc1nsnc1N1CCOCC1`, for which the call was inactive.

With `c1ccc([C@H]2CN3CCSC3=N2)cc1`, the outcome was inactive.

`C=C(C)C(=O)OCCCC`: the result was inactive.

In the case of `CO[C@@H]1[C@@H](OC)[C@H](C)[C@@](O)(CC(=O)O)O[C@H]1[C@H](C)[C@H]1O[C@@]2(CC[C@@](C)([C@H]3CC[C@@](C)([C@@H]4O[C@@H]([C@H]5O[C@](C)(O)[C@H](C)C[C@@H]5C)C[C@@H]4OC4C[C@H](OC)[C@@H](OC)[C@H](C)O4)O3)O2)C[C@H](O)[C@H]1C` (stereo not given in full), the outcome was inactive.

Take `CO[C@H](C(=O)[C@@H](O)[C@@H](C)O)C1Cc2cc3cc(O[C@H]4C[C@@H](O[C@H]5C[C@@H](O)[C@H](O)[C@@H](C)O5)[C@@H](O)[C@@H](C)O4)c(C)c(O)c3c(O)c2C(=O)[C@H]1O[C@H]1C[C@@H](O[C@H]2C[C@@H](O[C@H]3C[C@](C)(O)[C@H](O)[C@@H](C)O3)[C@H](O)[C@@H](C)O2)[C@H](O)[C@@H](C)O1` (stereo not given in full): the outcome was inactive.

For the compound `Nc1ccccc1O`, the AC50 (commonly the midpoint of the concentration-response curve, whichever way the signal moves) is 75.4 µM (active).

For `CCCCCCCCCCCCCCC[C@H](O)[C@@H](N)CO`, the call was inactive.

In the case of `[Cl-].[Cl-].[NH2-].[NH2-].[Pt+4]`, the compound was classed as inactive.

With `CC(=O)O[Si](C)(OC(C)=O)OC(C)=O`, the result was inactive.

For `O=C(O)CCCc1ccccc1`, the outcome was inactive.

With `CC(CO)Oc1ccccc1` (stereo not given), the compound was classed as inactive.

Turning to `Nc1ncnc2c1ncn2[C@@H]1O[C@H](COP(=O)(O)OP(=O)(O)OP(=O)(O)O)[C@@H](O)[C@H]1O`, the result was inactive.

For `CCCCCCCCCCCl`, the call was inactive.

Consider `CCOC(=O)COc1ccc(C)cc1`, for which the result was inactive.

As to `CCO[Si](CC(C)C)(OCC)OCC`, the outcome was inactive.

`COc1ccccc1C=CC=O`: the compound was called inactive.

`CCCCCCCCS`: the call was inactive.

For `Cc1c2oc3c(C)ccc(C(=O)N[C@@H]4C(=O)N[C@H](C(C)C)C(=O)N5CCC[C@H]5C(=O)N(C)CC(=O)N(C)[C@@H](C(C)C)C(=O)O[C@@H]4C)c3nc-2c(C(=O)N[C@@H]2C(=O)N[C@H](C(C)C)C(=O)N3CCC[C@H]3C(=O)N(C)CC(=O)N(C)[C@@H](C(C)C)C(=O)O[C@@H]2C)c(N)c1=O` (I: T[dV]P[Sar][NMeV] / II: T[dV]P[Sar][NMeV]; ester I:1-I:C, II:1-II:C; linker I:N-II:N via Actinocin(9to1)), the outcome was inactive.

For the compound `Nc1c2c(nc3ccccc13)CCCC2`, the compound was classed as inactive.

In the case of `CN1C(=O)CN2CCc3ccccc3C2c2cc(Cl)ccc21` (stereo not given), the outcome was inactive.

A further experiment concerns the target Cellular tumor antigen p53 (Homo sapiens) (UniProt P04637). The experiment is described as follows: TOX21_p53_BLA_p5_ratio: Tox21 HCT-116 p53 Agonism Beta-lactamase Assay, Ratio, Phase 5 (AID 2283599). The procedure, abridged:
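Beta-lactamase reporter ratio (blue 460 nm over green 530 nm, 405 nm excitation) after 2 h CCF4-AM loading, in HCT-116 cells exposed 16 h at 37 C to compounds pinned at 217-fold dilution. Increases relative to DMSO baseline scored.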
As for `CC1C(=O)CC2C3(C)CCC2(C(C)C(=O)O)C(=O)C13` (stereo not given), the outcome was inactive.

As for `O=S(=O)(O)CCCS(=O)(=O)O`, the result was inactive.

For the compound `CC[C@H](C)C(=O)O[C@H]1CCC=C2C=C[C@H](C)[C@H](CC[C@@H]3C[C@@H](O)CC(=O)O3)[C@H]21`, the outcome was inactive.

Take `O=C(O)P(=O)(O)O`: the outcome was inactive.

`N[C@@H](Cc1cc(I)c(O)c(I)c1)C(=O)O`: the result was inactive.

Take `NC(Cc1ccc(F)cc1)C(=O)O` (stereo not given): the outcome was inactive.

In the case of `Cc1cc(C2CCCCC2)n(O)c(=O)c1`, the result was inactive.

Take `C[C@@H]1C[C@H]2[C@@H]3C[C@H](F)C4=CC(=O)C=C[C@]4(C)[C@@]3(Cl)[C@@H](O)C[C@]2(C)[C@H]1C(=O)COC(=O)C(C)(C)C`: the outcome was inactive.

Take `CC(=O)[C@]1(O)Cc2c(O)c3c(c(O)c2[C@@H](O[C@H]2C[C@H](N)[C@H](O)[C@H](C)O2)C1)C(=O)c1c(O)cccc1C3=O`: the result was inactive.

Take `CN1C[C@@H]2C[C@H]1CN2c1cc2c(cc1F)c(=O)c(C(=O)O)cn2C1CC1`: the outcome was inactive.

Turning to `CCOC(=O)c1c(N)sc2c1CCN(Cc1ccccc1)C2`, the result was inactive.

`CC(C)NCC(O)c1ccc2ccccc2c1` (stereo not given): the outcome was inactive.

Take `Nc1ccn(C2CO[C@H](CO)O2)c(=O)n1` (stereo not given in full): the AC50 was 0.000329 µM (active).

As for `c1ccc(-n2cnnn2)cc1`, the result was inactive.

For the compound `C[C@@H]1C[C@H]2[C@@H]3CCC4=CC(=O)C=C[C@]4(C)[C@@]3(F)[C@@H](O)C[C@]2(C)[C@@]1(O)C(=O)CO`, the outcome was inactive.

Regarding `O=C(O)c1cc(=O)c2c(OCC(O)COc3cccc4oc(C(=O)O)cc(=O)c34)cccc2o1`, the result was inactive.

For `CC(C)=C1CC[C@@H](C)CC1=O`, the result was inactive.

Regarding `CCCCCCCCCCC[C@@H](C[C@@H]1OC(=O)[C@H]1CCCCCC)OC(=O)[C@H](CC(C)C)NC=O`, the result was inactive.

In the case of `O=S(O)CO`, the result was inactive.

Take `Oc1ccc(OCc2ccccc2)cc1`: the outcome was inactive.

Consider `CC(C)(C)NC[C@H](O)COc1nsnc1N1CCOCC1`, for which the result was inactive.

For `c1ccc([C@H]2CN3CCSC3=N2)cc1`, the result was inactive.

With `C=C(C)C(=O)OCCCC`, the result was inactive.

Take `CO[C@@H]1[C@@H](OC)[C@H](C)[C@@](O)(CC(=O)O)O[C@H]1[C@H](C)[C@H]1O[C@@]2(CC[C@@](C)([C@H]3CC[C@@](C)([C@@H]4O[C@@H]([C@H]5O[C@](C)(O)[C@H](C)C[C@@H]5C)C[C@@H]4OC4C[C@H](OC)[C@@H](OC)[C@H](C)O4)O3)O2)C[C@H](O)[C@H]1C` (stereo not given in full): the AC50 is 16.7 µM (active).

With `CO[C@H](C(=O)[C@@H](O)[C@@H](C)O)C1Cc2cc3cc(O[C@H]4C[C@@H](O[C@H]5C[C@@H](O)[C@H](O)[C@@H](C)O5)[C@@H](O)[C@@H](C)O4)c(C)c(O)c3c(O)c2C(=O)[C@H]1O[C@H]1C[C@@H](O[C@H]2C[C@@H](O[C@H]3C[C@](C)(O)[C@H](O)[C@@H](C)O3)[C@H](O)[C@@H](C)O2)[C@H](O)[C@@H](C)O1` (stereo not given in full), the AC50 is 36 nM (active) and 39.5 nM (active).

For `Nc1ccccc1O`, the AC50 was 32.1 µM (active).

As for `CCCCCCCCCCCCCCC[C@H](O)[C@@H](N)CO`, the outcome was inactive.

As to `[Cl-].[Cl-].[NH2-].[NH2-].[Pt+4]`, the outcome was inactive.

Turning to `CC(=O)O[Si](C)(OC(C)=O)OC(C)=O`, the outcome was inactive.

As to `O=C(O)CCCc1ccccc1`, the result was inactive.

`CC(CO)Oc1ccccc1` (stereo not given): the outcome was inactive.

On to `Nc1ncnc2c1ncn2[C@@H]1O[C@H](COP(=O)(O)OP(=O)(O)OP(=O)(O)O)[C@@H](O)[C@H]1O`, for which the result was inactive.

Consider `CCCCCCCCCCCl`, for which the outcome was inactive.

As for `CCOC(=O)COc1ccc(C)cc1`, the outcome was inactive.

For `CCO[Si](CC(C)C)(OCC)OCC`, the result was inactive.

`COc1ccccc1C=CC=O`: the result was inactive.

`CCCCCCCCS`: the outcome was inactive.

Regarding `Cc1c2oc3c(C)ccc(C(=O)N[C@@H]4C(=O)N[C@H](C(C)C)C(=O)N5CCC[C@H]5C(=O)N(C)CC(=O)N(C)[C@@H](C(C)C)C(=O)O[C@@H]4C)c3nc-2c(C(=O)N[C@@H]2C(=O)N[C@H](C(C)C)C(=O)N3CCC[C@H]3C(=O)N(C)CC(=O)N(C)[C@@H](C(C)C)C(=O)O[C@@H]2C)c(N)c1=O` (I: T[dV]P[Sar][NMeV] / II: T[dV]P[Sar][NMeV]; ester I:1-I:C, II:1-II:C; linker I:N-II:N via Actinocin(9to1)), the AC50 was 0.0328 nM (active) and 7.71 nM (active).

For the compound `Nc1c2c(nc3ccccc13)CCCC2`, the result was inactive.

Regarding `CN1C(=O)CN2CCc3ccccc3C2c2cc(Cl)ccc21` (stereo not given), the AC50 is 22.8 µM (active).
